The source of these data is PubChem BioAssay AID493014 (National Center for Advancing Translational Sciences (NCATS), 2011).

Each structure is given as a SMILES string. About 170 (0.05%) of roughly 340,000 compounds were called active. A call without a number means that no potency is given here. Not shown: some 26% with an inconclusive outcome. Calls follow the shape of the dose curve; as a rule, active = well fitted inhibition curve with a large enough effect in the signal ratio, with a control signal flat (not every such curve was filed as active); inconclusive = small, poorly fitted or top-dose-only effect, or effect the other way, or a change in a side signal; inactive = flat fitted curve, though single readings scatter; the % refers to the signal ratio. For the sample, actives were picked, then their nearest neighbours and some compounds at random.
Potency is read from the fitted curve at half-maximal effect.

This assay in a line: qHTS Assay to Find Inhibitors of Chronic Active B-Cell Receptor Signaling. Conditions: ABC-DLBCL IkBa-CBG/CBR reporter, luminescence ratio, 4 h; series mostly up to 46.1 µM. The source says: NIH Molecular Libraries Probe Production Network [MLPCN] NIH Chemical Genomics Center [NCGC] MLPCN Grant: 1 R03 DA031086-01A1 PI Name: Dr. R. Eric Davis NCGC Assay Overview: Diffuse large B-cell lymphoma (DLBCL) is the most common category of non-Hodgkin lymphoma, with ~20,000 new cases per year in the United States. DLBCL should be regarded as a collection of different neoplasms. Microarray gene expression analysis has defined two principal types of DLBCL, named for their similarity to normal B cell stages or activation states: a germinal center B-cell (GCB) type, and an activated B-cell (ABC) type. In ABC-DLBCL, a constitutive high-level activity of the NF-kappaB family of transcription factors has been observed (1) and NF-kappaB target genes are more highly expressed in ABC primary tumors than in GCB tumors. Functional studies have shown a constitutive high-level activity of the IkappaB (inhibitor of kappa-B) kinase (IKK) complex. […] Further analysis of DLBCL primary tumors for NF-kappaB target gene expression imply that although CARD11 is required for constitutive IKK activity in all ABC-DLBCL lines, mutations in CARD11 may be the root cause of IKK activation only in lines or tumors with such mutations. In other words, CARD11 mutations may explain NF-kappaB activation in only 10% of ABC-DLBCL cases. […] This process has been termed 'chronic active BCR signaling' (CABS). The goal of this screen is to find small-molecule inhibitors of the CABS pathway found in ABC-DLBCL lines using a cell-based assay that measures IkappaBalpa stability, which has already been extensively validated in the OCI-Ly3 line (PubChem AID:445; REF: 4). […] The assay uses green (CBG68) and red (CBR) emitting beetle luciferases [Chroma-GloTM developed by Promega Corp.] where the green luciferase is fused to IkappaBalpha and the red luciferase is present in its native state. Both luciferase genes are stably present in the TMD8 human ABC DLBCL cell line, but their expression is under the control of tetracycline-inducible promoters. Following the addition of doxycycline to induce expression of the luciferases, the green luminescence in control cultures rises only slowly because the CBG fusion partner IkappaBalpha is targeted by IKK activity for rapid degradation. In contrast, green luminescence rises rapidly in the presence of proteasome inhibitors or IKK inhibitors. The rise in red luminescence of CBR is not affected by proteasome or IKK inhibitors, and serves as normalization for cell number and nonspecific effects. Compounds were screened as a concentration-titration series that ranged from 46 uM to 3 nM.
NCGC Assay Protocol Summary: Cells were seeded in 1536-well plates at 5000 cells/4uL in IMDM medium containing 0.5% FBS, w/o phenol red, 1% penicillin/streptomycin. Then, 23 nL of compounds or DMSO were delivered to each well using a pin tool. One uL 20ng/ml doxycycline was then dispensed into white solid 1536-well plates and the plates were incubated at 37C/5% C02 in a cell incubator for 4 hrs. Then 4 uL luminescent substrate mix (in-house prepared: 150 mM Tris-Cl, pH 7.6, 3 mM MgCl2, 1% Triton X-100, 5 mM DTT, 0.2 mM CoA, 0.15 mM ATP, 5 mM D-luciferin, final concentrations) was added to each well. The plate was incubated at r.t. for 10-15 min. The plates were measured on a ViewLux plate reader for green luminescence (540/20 nm filter) and red luminescence (618/8 nm filter). The green and red luminescent signals were corrected for red and green luminescence filter overlap using previously determined filter calibration constants (determined using the procedure outlined in the Promega Technical Manual; REF 4). The %Activity was determined from the ratio of corrected green/red luminescent values. MG132 were used as control. […] Red luminescent %Activity was normalized to the difference between red luminesence in basal cells (0%Activity) and zero luminescence (-100% Activity). […]
On to `COc1ccccc1N(C)S(=O)(=O)c1ccc(Cl)c(C(=O)Nc2ccncc2)c1`, for which the Potency entry is “inactive”.

Consider `Oc1ccccc1CN1CCN(C(c2ccccc2)c2ccccc2)CC1`, for which the Potency result was “inactive”.

In the case of `Cc1cc(Cl)c2oc(C(=O)N(C)C(C)c3ccccn3)c(C)c2c1` (configuration not stated), the Potency result is “inactive”.

On to `Nc1cc(N)nc(SCC(=O)Nc2cccc(S(=O)(=O)N3CCCCC3)c2)n1`, for which the Potency entry is “inactive”. Regarding `Cc1cccc(NC(=O)c2ccc(S(=O)(=O)N(C)c3ccccc3)cc2)n1`, the Potency result was “inactive”. The entry for `COc1cc(OC)cc(-c2c(-c3cccs3)c3cc(-c4ccc(OC)cc4F)ccc3n2C)c1` is “inactive”; for `O=C(CNC(=O)c1ccco1)NNC(=O)c1ccc(Br)cc1` it is “inactive”; for `COC1=C(N2CCOCC2)C(=O)c2ccccc2C1=O` it is “inactive”.

With `COc1ccc(NC(=O)CN2C(=O)COc3ccc(S(=O)(=O)N4CCOCC4)cc32)c(OC)c1`, the Potency entry was “inactive”. For the compound `O=C(NCc1ccccc1CN1CCCC1)C1CCN(S(=O)(=O)c2ccc(Cl)cc2)CC1`, the Potency entry was “inactive”. To `COC(=O)c1cc(C(=O)NC(C)C2CC3CCC2C3)cc([N+](=O)[O-])c1` (configuration not stated) belongs “inactive”; to `CC(C)(C)OC(=O)C[C@@H]1C/C=C\C[C@@H](CC(=O)N[C@H](CO)Cc2ccccc2)C(=O)NCCOC1=O`, “inactive”; to `CCCN(CC(=O)NC(=O)NC1CCCCC1)CC(=O)Nc1cc(Cl)ccc1Cl`, “inactive”.

For `CCN(CC)S(=O)(=O)c1ccc(N2CCOCC2)c(NC(=O)C(C)Oc2ccc(F)cc2)c1` (configuration not stated), the Potency entry was “inactive”. Regarding `COC(=O)[C@]1(CC(C)C)N[C@H](c2ccc(SC3CCCCC3)cc2)[C@@H]2C(=O)N(C)C(=O)[C@@H]21`, the Potency result was “inactive”.

Consider `COc1ccc(NS(=O)(=O)c2ccc3oc(SCC(N)=O)nc3c2)cc1`, for which the Potency result was “inactive”. In the case of `Cc1ccc(C)c(N2CCN(C(=O)CCc3nc(-c4cccc(C(F)(F)F)c4)no3)CC2)c1`, the Potency result was “inactive”. Turning to `COc1cccc(C2=CC(=O)C[C@H](c3ccc(OC)c(OC)c3)C2)c1`, the Potency result was “inactive”.

In the case of `COc1ccccc1N1CC(C(=O)Nc2nnc(SCC(=O)NC(C)C)s2)CC1=O` (configuration not stated), the Potency entry is “inactive”. For `C=CC[C@H](CC(=O)NCCO)C(=O)N[C@@H](COC(=O)[C@@H](CC=C)Cc1ccc(F)cc1)Cc1c[nH]c2ccccc12`, the Potency result was “inactive”. To `O=C(O[C@@H]1[C@H](Cc2ccccc2)NS(=O)(=O)[C@H]2C[C@@H]3C=C[C@]12O3)c1ccccc1Br` belongs “inactive”.

Turning to `COc1ccc(S(=O)(=O)N(C)C[C@H]2Oc3c(NC(=O)Nc4ccc5c(c4)OCO5)cccc3C(=O)N([C@H](C)CO)C[C@@H]2C)cc1`, the Potency result was “inactive”.

Take `O=C1C=CN2CCCC2CC1` (configuration not stated): the Potency entry is “inactive”.

In the case of `Cc1ccc(N2C(=O)N3[C@@H]4c5ccccc5OC[C@@H]4[C@@H](c4ccccc4)[C@@]3(C)C2=O)cc1`, the Potency entry is “inactive”. To `CC1Sc2ccc(C(=O)NCc3ccccc3Cl)cc2NC1=O` (configuration not stated) belongs “inactive”. The entry for `COc1cc(Cl)ccc1OCc1cc(C(=O)N(C)CCc2c(C)n[nH]c2C)no1` is “inactive”; for `COc1ccc(NC(=O)c2sc(N)nc2-c2ccccc2)cc1` it is 12.6 µM (active). To `CC(=O)Nc1ccc(SC[C@H](Cc2ccccc2)N2CC[C@@H](C)CCC2=O)cc1` belongs “inactive”; to `COc1cccc(-c2sc3ccc(OC)cc3c2-c2ccc(OCCN3CCCCC3)cc2)c1`, 18.4 µM (active); to `CC(C)(C)OC(=O)C[C@@H]1C/C=C\C[C@@H](CC(=O)NCCO)C(=O)N[C@H](Cc2c[nH]c3ccccc23)COC1=O`, “inactive”. On to `CCN(CC)S(=O)(=O)c1ccc(N2CCN(C)CC2)c(NC(=O)Nc2ccccc2F)c1`, for which the Potency result is “inactive”.

With `COc1ccc(C(CNC(=O)c2ccc(NS(=O)(=O)c3ccc(F)c(C)c3)cc2)N(C)C)cc1` (configuration not stated), the Potency result was “inactive”. The entry for `COc1ccc(-c2c(C#Cc3ccsc3)c3cc(-c4ccc(CN5CCOCC5)cc4)ccc3n2C)cc1` is “inactive”; for `Nc1ccc(Nc2cc(O)c3ncccc3c2)cc1` it is “inactive”. To `CC(=O)c1c(C)[nH]c(C(=O)COC(=O)c2cccs2)c1C` belongs “inactive”; to `COc1cc(OC)cc(-c2c(-c3ccc(F)cc3)c3cc(-c4ccc5cc[nH]c5c4)ccc3n2C)c1`, “inactive”; to `CCN(C[C@H]1N[C@@](Cc2ccccc2)(C(=O)OC)[C@H]2C(=O)N(Cc3ccccc3)C(=O)[C@@H]12)C(=O)c1ccc(C)cc1`, “inactive”. The entry for `COc1ccc(Cl)cc1NC(=O)CN(C)C(=O)c1cc2ccccc2cc1OC` is “inactive”; for `CCN(c1ccccc1)S(=O)(=O)c1cccc(C(=O)NCc2ccccc2CN2CCOCC2)c1` it is “inactive”. With `COc1cccc(NC(=O)COC(=O)c2ccc3ccccc3n2)c1`, the Potency entry was “inactive”. To `Fc1ccccc1-c1cc2cc3c(cc2cn1)OCO3` belongs “inactive”; to `O=C(NC1CCCCCC1)C1CCN(C(=O)c2ccc(Cl)cc2)CC1`, “inactive”.

Consider `C=C(C)CNc1cc(S(=O)(=O)N2CCOCC2)ccc1Oc1ccccc1`, for which the Potency entry is “inactive”.

`O=C(c1ccc(S(=O)(=O)NCc2ccco2)cc1)N1CCN(c2ccccc2)CC1`: the Potency result is “inactive”. To `C=CC[C@@H](CC(=O)N[C@H](CO)Cc1ccccc1)C(=O)N[C@H](C)COC(=O)[C@@H](CC=C)Cc1ccc(F)cc1` belongs “inactive”; to `COC(=O)[C@H](Cc1ccccc1)NC(=O)Nc1ccc(OC)cc1`, “inactive”.

As for `CN(c1ccccc1)S(=O)(=O)c1cc(C(=O)N2CCN(c3ncccn3)CC2)ccc1Cl`, the Potency entry is “inactive”. Take `CC(C)(C)OC(=O)C[C@@H]1C/C=C\C[C@H](CC(=O)N[C@@H](CO)Cc2ccccc2)C(=O)N[C@H](Cc2ccccc2)COC1=O`: the Potency entry is “inactive”. To `COc1cc(C(=O)NCc2ccncc2)cc(Br)c1OCc1ccccc1` belongs “inactive”; to `O=C1COc2ccc(C(=O)CSc3ccc(Br)cc3)cc2N1`, “inactive”; to `CC(C)c1ccc(S(=O)(=O)N2CCN(C(C)C(=O)NC3CCCC3)CC2)cc1` (configuration not stated), “inactive”. To `COc1cccc(N2CCN(CC(=O)Nc3ccnn3C3CCCC3)CC2)c1` belongs “inactive”. In the case of `Cc1nn(Cc2ccccc2)c(C)c1C(=O)N1CCN(CC(=O)Nc2ccccc2Cl)CC1`, the Potency entry was “inactive”. For the compound `O=C(CN(Cc1ccc(Br)cc1)S(=O)(=O)c1ccccc1)NCc1ccncc1`, the Potency entry was “inactive”.

Regarding `CC(C)n1ncc2c(C(=O)Nc3ccc(CC#N)cc3)cc(C3CC3)nc21`, the Potency result is “inactive”.

In the case of `Cc1ccc(NS(=O)(=O)c2ccc(C(C)C)cc2)cc1S(=O)(=O)N1CCOCC1`, the Potency entry was “inactive”. With `C#CCOCCOCCOCCNc1nc(N2CCN(C(=O)[C@H](CO)n3cc([C@@H](N)C(C)C)nn3)CC2)nc(N2CCN(C(=O)[C@H](CCC(=O)O)n3cc([C@@H](N)[C@H](C)CC)nn3)CC2)n1`, the Potency entry is “inactive”.
